Laboratory results: PubChem BioAssay (NCATS)
Results filed as inconclusive are left out. The list shows a part of the results. A call without a number means that no potency is given here. Calls of active or inactive are those of the source. Unless noted, the call rests on the fitted dose curve; in most records, active means well fitted curve in the direction sought with a large enough effect; inconclusive means small, poorly fitted or top-dose-only effect, or another doubt; inactive means no such curve, though single readings can be large; an effect the other way counts as inactive or inconclusive.

Columns and labels:
[1] = qHTS for Inhibitors of the vitamin D receptor (VDR): Hit Validation using a Texas Red Assay (AID 602201); settings: VDR coregulator binding, Texas Red fluorescence polarization; agonist-bound VDR ligand-binding domain; further: potency means the concentration at half of the fitted maximal effect
In short: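 Fluorescence polarization (Ex 595/Em 615 nm) of Texas Red (7 nM) with 1.5 uM VDR-LBD and LG19078 (final concentrations). Compounds were incubated for 2 hours at room temperature.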

[2] = molecular target: Phosphoglycerate kinase, glycosomal (Trypanosoma brucei brucei) (UniProt P07378); assay: qHTS for inhibitors of Phosphogylcerate Kinase: Hit Validation Screen (AID 686980); settings: TbPGK coupled GAPDH assay, Kinase-Glo luminescence; further: potency means the concentration at half of the fitted maximal effect; nearly all actives have a fitted effect of over 65% in size
In short: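 Luminescent ATP detection (Kinase-Glo Plus) follows a 60-minute room-temperature incubation, with wells lacking PGK as controls. Buffer: 100 mM TEA (pH 7.6), 5 mM MgCl2, 0.01% Tween-20. Coupling enzyme GAPDH (100 nM final) supplies unstable 1,3-BPG in-well.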

[3] = molecular target: DNA polymerase iota (Homo sapiens) (UniProt Q9UNA4); assay: qHTS for Inhibitors of Polymerase Iota: Confirmatory Assay for Cherry-picked Compounds (AID 720496); settings: Pol iota primer extension, TAMRA/BHQ fluorescence; further: potency means the concentration at half of the fitted maximal effect
Chain of DNA polymerase iota (Homo sapiens) (Q9UNA4 whole entry, looked up): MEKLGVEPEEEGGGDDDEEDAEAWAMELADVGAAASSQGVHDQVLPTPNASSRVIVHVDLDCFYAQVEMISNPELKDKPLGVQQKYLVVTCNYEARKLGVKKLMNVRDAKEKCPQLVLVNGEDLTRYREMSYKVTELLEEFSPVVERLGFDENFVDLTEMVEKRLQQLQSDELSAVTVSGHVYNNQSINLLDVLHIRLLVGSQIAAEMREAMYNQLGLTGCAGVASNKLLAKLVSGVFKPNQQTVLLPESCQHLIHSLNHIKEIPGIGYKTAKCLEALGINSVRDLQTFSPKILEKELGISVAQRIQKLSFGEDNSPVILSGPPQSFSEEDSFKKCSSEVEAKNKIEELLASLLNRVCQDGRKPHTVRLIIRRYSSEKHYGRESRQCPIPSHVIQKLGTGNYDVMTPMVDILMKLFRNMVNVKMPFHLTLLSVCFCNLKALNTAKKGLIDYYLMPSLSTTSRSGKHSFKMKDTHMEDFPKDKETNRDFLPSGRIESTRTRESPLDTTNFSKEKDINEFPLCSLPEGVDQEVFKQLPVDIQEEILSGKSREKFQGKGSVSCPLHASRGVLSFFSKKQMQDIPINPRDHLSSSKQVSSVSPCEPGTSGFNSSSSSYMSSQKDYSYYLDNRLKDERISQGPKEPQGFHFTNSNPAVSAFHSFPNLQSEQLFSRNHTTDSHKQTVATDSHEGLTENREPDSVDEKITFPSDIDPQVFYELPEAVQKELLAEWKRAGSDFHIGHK
In short: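 Recombinant human Pol iota (10 nM) was preincubated with compound for 15 min at room temperature, then 50 nM final primer/template substrate was added; the substrate carried a TAMRA-labeled reporter strand and a BHQ-2-quenched template. Fluorescence was read at 0 and 10 min.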

[4] = molecular target: DNA polymerase kappa (Homo sapiens) (UniProt Q9UBT6); assay: qHTS for Inhibitors of Polymerase Kappa: Confirmatory Assay for Cherry-picked Compounds (AID 720501); settings: purified Pol-kappa, fluorescent strand-displacement substrate; further: potency means the concentration at half of the fitted maximal effect
In short: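 Human Pol-kappa, dispensed at 10 nM, was preincubated with compounds for 15 min at room temperature. Reactions were started with primer/template substrate (50 nM final) carrying a TAMRA reporter strand and BHQ-2-quenched template, and fluorescence (ex 525/em 598 nm) was read at 0 and 10 min.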

[5] = molecular target: DNA polymerase eta (Homo sapiens) (UniProt Q9Y253); assay: qHTS for Inhibitors of Polymerase Eta: Confirmatory Assay for Cherry-picked Compounds (AID 720502); settings: Pol eta primer extension, TAMRA/BHQ fluorescence, 10 min; further: potency means the concentration at half of the fitted maximal effect
In short: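 Readout: TAMRA dequenching, ex 525/em 598 nm, read at 0 and 10 min. Enzyme: 10 nM human Pol eta, preincubated with compound 15 min RT. Substrate: 50 nM final annealed primer/reporter/template duplex.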

[6] = molecular target: Rap guanine nucleotide exchange factor 3 (Homo sapiens) (UniProt O95398); assay: Confirmatory qHTS for antagonist of cAMP-regulated guanine nucleotide exchange factor 3 (EPAC1) (AID 1645880); further: potency means the concentration at half of the fitted maximal effect; nearly all actives have a fitted effect of over 55% in size
Chain of Rap guanine nucleotide exchange factor 3 (Homo sapiens) (O95398 whole entry, looked up): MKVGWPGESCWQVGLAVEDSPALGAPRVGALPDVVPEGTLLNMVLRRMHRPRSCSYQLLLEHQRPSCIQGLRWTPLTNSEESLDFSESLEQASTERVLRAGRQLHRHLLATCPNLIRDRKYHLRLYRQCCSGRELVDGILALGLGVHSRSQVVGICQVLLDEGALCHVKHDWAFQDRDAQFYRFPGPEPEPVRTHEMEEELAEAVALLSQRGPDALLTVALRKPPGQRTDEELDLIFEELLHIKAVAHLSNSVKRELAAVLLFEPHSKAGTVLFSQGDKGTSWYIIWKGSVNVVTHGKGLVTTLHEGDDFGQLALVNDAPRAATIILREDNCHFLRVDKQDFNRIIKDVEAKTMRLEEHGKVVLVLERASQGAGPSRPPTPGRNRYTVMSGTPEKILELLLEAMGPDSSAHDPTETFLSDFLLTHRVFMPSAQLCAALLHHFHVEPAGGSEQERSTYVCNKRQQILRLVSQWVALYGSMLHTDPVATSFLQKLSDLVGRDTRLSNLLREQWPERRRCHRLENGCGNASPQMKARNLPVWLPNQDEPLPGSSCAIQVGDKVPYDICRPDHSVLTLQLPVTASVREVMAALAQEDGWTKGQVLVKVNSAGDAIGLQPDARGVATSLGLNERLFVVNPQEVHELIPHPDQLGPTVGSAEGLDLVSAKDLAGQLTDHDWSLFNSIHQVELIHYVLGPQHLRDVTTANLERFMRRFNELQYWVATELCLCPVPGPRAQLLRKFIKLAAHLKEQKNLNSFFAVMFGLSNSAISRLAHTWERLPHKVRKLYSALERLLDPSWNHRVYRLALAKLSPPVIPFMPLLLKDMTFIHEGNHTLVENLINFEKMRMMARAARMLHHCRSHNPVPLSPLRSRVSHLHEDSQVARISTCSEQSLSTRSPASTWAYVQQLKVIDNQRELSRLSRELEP
In short: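 Nucleotide exchange uses 100 nM EPAC1, 250 nM RAP1B-BODIPY-GDP and 50 uM GDP, with compounds in a concentration-titration series. After 5 min at room temperature, fluorescence (480 nm ex/540 nm em) is read every 5 min for 30 min. Data are normalized to control ATA and DMSO.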

[7] = molecular target: Rap guanine nucleotide exchange factor 3 (Homo sapiens) (UniProt O95398); assay: Confirmatory qHTS for agonist of cAMP-regulated guanine nucleotide exchange factor 3 (EPAC1) (AID 1645881);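 further: EPAC1 catalysed release of BODIPY-GDP from Rap1B seen as fluorescence loss; nearly all actives have a fitted effect of over 75% in size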
[8] = molecular target: Rap guanine nucleotide exchange factor 4 (Homo sapiens) (UniProt Q8WZA2); assay: Confirmatory qHTS for agonist of cAMP-regulated guanine nucleotide exchange factor 4 (EPAC2) (AID 1645884);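 further: nucleotide exchange releases bodipy-GDP from Rap1 and this lowers its fluorescence; nearly all actives have a fitted effect of over 65% in size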
Chain of Rap guanine nucleotide exchange factor 4 (Homo sapiens) (Q8WZA2 whole entry, looked up): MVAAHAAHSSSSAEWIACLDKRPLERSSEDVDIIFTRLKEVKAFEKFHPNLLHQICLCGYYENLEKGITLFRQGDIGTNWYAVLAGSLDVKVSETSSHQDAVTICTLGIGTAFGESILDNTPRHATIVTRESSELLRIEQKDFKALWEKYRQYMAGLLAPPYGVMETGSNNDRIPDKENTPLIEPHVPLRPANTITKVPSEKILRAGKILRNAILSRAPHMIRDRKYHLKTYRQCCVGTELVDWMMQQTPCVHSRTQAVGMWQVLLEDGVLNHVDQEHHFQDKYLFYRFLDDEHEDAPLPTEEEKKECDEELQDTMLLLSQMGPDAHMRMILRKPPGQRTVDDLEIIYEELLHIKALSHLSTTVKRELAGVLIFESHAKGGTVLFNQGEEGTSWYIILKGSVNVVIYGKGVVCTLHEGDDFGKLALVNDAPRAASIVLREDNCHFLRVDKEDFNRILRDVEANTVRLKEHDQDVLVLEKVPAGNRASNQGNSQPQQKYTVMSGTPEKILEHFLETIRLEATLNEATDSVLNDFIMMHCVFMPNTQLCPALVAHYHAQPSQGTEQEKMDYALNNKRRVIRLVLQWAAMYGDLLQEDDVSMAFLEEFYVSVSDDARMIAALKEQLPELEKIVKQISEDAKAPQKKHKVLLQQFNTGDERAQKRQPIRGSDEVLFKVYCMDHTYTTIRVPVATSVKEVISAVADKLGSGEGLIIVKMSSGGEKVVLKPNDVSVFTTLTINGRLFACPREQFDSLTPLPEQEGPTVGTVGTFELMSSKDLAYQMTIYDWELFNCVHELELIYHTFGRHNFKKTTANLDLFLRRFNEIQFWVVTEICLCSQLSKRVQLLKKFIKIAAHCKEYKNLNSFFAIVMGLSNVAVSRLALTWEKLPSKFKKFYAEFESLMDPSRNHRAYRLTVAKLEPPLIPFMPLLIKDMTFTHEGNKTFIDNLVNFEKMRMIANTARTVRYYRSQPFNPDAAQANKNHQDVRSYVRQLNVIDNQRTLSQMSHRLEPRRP

[9] = molecular target: Rap guanine nucleotide exchange factor 4 (Homo sapiens) (UniProt Q8WZA2); assay: Confirmatory qHTS for antagonist of cAMP-regulated guanine nucleotide exchange factor 4 (EPAC2) (AID 1645885); further: nearly all actives have a fitted effect of over 25% in size
[10] = molecular target: Rap guanine nucleotide exchange factor 3 (Homo sapiens) (UniProt O95398); assay: Counterscreen qHTS for antagonist of cAMP-regulated guanine nucleotide exchange factor 3 (EPAC1) (AID 1645888);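 further: fluorescence loss as bound BODIPY-GDP is released from Rap1B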
In short: (§1)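 Measured: fluorescence of BODIPY-GDP bound to Rap1B, which falls as exchange proceeds. Conditions include 50 uM competing GDP, 5 and 30 min reads, and a later cAMP challenge for antagonist detection.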

[11] = molecular target: Rap guanine nucleotide exchange factor 3 (Homo sapiens) (UniProt O95398); assay: Counterscreen qHTS for agonist of cAMP-regulated guanine nucleotide exchange factor 3 (EPAC1) (AID 1645889); further: nearly all actives have a fitted effect of over 40% in size
In short: as §1

[12] = Viability counterscreen for antagonist of constitutive androstane receptor (CAR) against the NCATS DSHEA and TCM libraries (AID 1794837);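 further: compound exposure lasted 24 h before viability reading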
In short: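 HepG2-CYP2B6-hCAR cells (2,500/well) were allowed to attach for 5 h, then exposed to compounds with 48 uM CITCO for 24 h at 37C. Viability was read by CellTiter-Fluor fluorescence after 1 h.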

[13] = Viability counterscreen for agonist of constitutive androstane receptor (CAR) against the NCATS DSHEA and TCM libraries (AID 1794838)
In short: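 HepG2-CYP2B6-hCAR cells (2,500/well) attached 5 h, then got compounds plus 0.75 uM PK11195 final. After 24 h at 37C, viability read by CellTiter-Fluor fluorescence (Ex/Em 405/540 nm).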

[14] = molecular target: Nuclear receptor subfamily 1 group I member 3 (Homo sapiens) (UniProt Q14994); assay: Primary qHTS for agonist of constitutive androstane receptor (CAR) against the NCATS DSHEA and TCM libraries (AID 1794839);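 further: HepG2 cells expressing human CAR with a CYP2B6 reporter plus PK11195 antagonist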
Chain of Nuclear receptor subfamily 1 group I member 3 (Homo sapiens) (Q14994 whole entry, looked up): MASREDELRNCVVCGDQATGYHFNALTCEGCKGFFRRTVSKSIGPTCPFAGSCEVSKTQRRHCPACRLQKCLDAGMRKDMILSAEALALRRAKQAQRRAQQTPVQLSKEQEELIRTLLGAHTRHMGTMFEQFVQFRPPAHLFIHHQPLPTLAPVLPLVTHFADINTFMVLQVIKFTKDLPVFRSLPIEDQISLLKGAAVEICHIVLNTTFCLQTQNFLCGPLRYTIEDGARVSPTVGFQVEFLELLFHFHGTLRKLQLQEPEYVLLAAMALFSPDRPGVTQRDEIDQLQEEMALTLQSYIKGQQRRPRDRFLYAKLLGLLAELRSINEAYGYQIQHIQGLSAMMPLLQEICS
In short: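 HepG2-CYP2B6-hCAR cells (2,500/well) were attached for 5 h, then treated for 24 h at 37 °C with compounds plus 0.75 µM PK11195. Luciferase luminescence (ONE-Glo) was read, with CellTiter-Fluor viability (Ex/Em 405/540 nm).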

[15] = HepG2 viability counterscreen (readout 2: ATP content) against the NCATS DSHEA and TCM libraries (AID 1794840);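 further: HepG2 cells exposed to substances for about 24 h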
In short: (§2)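 HepG2 cells (1,000 cells/well) attached ~4 h, then treated ~24 h at 37C with substances. Protease activity read by GF-AFC (25 uM final, 30 min, Ex/Em 380/510 nm); ATP content then by CellTiter-Glo luminescence.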

[16] = HepG2 viability counterscreen (readout 1: protease activity) against the NCATS DSHEA and TCM libraries (AID 1794841);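 further: cells exposed to compounds for about 24 h before the protease read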
In short: as §2

[17] = molecular target: Cytochrome P450 3A4 (Homo sapiens) (UniProt P08684); assay: qHTS for inhibitors of CYP3A4 against the NCATS DSHEA and TCM libraries (AID 1919971);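 further: inhibition lowers luminescence from luciferin made by CYP3A4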
In short: (§3)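 Light output from converted D-luciferin reports remaining CYP activity. Compounds preincubate with enzyme and substrate for 15 min; NADPH regeneration (1x final) runs the reaction for 30-45 min.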

[18] = molecular target: Cytochrome P450 2D6 (Homo sapiens) (UniProt P10635); assay: qHTS for inhibitors of CYP2D6 against the NCATS DSHEA and TCM libraries (AID 1919972)
Chain of Cytochrome P450 2D6 (Homo sapiens) (P10635 whole entry, looked up): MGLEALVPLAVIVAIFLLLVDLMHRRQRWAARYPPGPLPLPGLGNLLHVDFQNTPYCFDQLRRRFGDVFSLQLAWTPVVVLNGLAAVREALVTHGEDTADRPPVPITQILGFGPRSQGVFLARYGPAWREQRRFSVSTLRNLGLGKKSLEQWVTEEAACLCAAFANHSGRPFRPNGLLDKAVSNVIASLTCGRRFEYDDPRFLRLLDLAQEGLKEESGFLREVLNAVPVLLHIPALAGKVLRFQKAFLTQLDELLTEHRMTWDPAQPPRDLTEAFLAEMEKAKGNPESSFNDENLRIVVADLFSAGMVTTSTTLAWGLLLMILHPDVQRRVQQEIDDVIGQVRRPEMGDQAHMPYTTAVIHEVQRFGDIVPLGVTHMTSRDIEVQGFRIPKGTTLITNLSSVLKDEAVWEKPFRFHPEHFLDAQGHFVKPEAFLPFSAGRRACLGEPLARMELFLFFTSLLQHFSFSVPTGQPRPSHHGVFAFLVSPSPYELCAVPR
In short: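 Steps: enzyme plus luciferin substrate dispensed; test substances pinned; 15 min RT; 1x NADPH regenerating solution added, 30–45 min RT protected from light; detection reagent, 30 min RT; luminescence measured. Minus-enzyme wells as background.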

[19] = molecular target: Cytochrome P450 2C9 (Homo sapiens) (UniProt P11712); assay: qHTS for inhibitors of CYP2C9 against the NCATS DSHEA and TCM libraries (AID 1919973);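 further: luminogenic pro-luciferin CYP2C9 substrate turned into luciferin with NADPH regeneration; series mostly up to about 34 µM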
Chain of Cytochrome P450 2C9 (Homo sapiens) (P11712 whole entry, looked up): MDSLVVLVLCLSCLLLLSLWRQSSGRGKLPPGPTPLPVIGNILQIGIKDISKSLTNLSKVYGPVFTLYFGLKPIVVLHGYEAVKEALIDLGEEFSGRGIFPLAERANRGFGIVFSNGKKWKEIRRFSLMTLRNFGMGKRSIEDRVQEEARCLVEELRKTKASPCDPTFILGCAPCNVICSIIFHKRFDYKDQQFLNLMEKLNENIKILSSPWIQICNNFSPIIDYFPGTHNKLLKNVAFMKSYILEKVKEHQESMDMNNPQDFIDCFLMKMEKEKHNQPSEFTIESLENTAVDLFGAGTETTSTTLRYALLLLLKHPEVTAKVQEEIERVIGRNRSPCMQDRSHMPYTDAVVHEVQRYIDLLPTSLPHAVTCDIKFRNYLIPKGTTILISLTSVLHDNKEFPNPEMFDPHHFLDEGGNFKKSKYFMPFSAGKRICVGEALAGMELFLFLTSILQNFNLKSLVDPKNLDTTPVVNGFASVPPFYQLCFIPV
In short: as §3

[20] = molecular target: Cytochrome P450 2C19 (Homo sapiens) (UniProt P33261); assay: qHTS for inhibitors of CYP2C19 against the NCATS DSHEA and TCM libraries (AID 1919974);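 further: luminescence from luciferin released by CYP2C19 oxidation of a pro-luciferin substrate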
Chain of Cytochrome P450 2C19 (Homo sapiens) (P33261 whole entry, looked up): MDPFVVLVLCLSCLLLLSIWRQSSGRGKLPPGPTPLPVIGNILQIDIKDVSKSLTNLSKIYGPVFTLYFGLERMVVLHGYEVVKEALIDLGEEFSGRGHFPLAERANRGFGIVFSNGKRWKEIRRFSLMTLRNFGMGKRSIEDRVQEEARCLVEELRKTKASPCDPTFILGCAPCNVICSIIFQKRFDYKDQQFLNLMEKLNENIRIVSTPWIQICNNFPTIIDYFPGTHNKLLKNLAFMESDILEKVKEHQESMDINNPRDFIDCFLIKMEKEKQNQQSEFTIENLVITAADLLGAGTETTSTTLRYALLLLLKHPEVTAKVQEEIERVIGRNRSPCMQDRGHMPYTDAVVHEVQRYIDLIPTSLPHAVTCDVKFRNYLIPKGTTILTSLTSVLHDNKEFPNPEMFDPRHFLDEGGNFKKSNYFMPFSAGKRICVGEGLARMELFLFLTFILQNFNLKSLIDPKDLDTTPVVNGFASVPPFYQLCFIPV
In short: as §3

[21] = KB-3-1 P-gp reporter qHTS against the NCATS DSHEA and TCM libraries (AID 1919975)
In short: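 Parental KB-3-1 human cervical adenocarcinoma cells (500 cells/well, DMEM + 10% FBS) were treated with substances for ~72 h at 37C; viability was read by CellTiter-Glo luminescence.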

[22] = molecular target: Cytochrome P450 1A2 (Homo sapiens) (UniProt P05177); assay: qHTS for inhibitors of CYPIA2 against the NCATS DSHEA and TCM libraries (AID 1919976);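 further: light from luciferin formed by CYP1A2 from a pro-luciferin substrate; series mostly up to about 37 µM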
In short: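 In this quantitative HTS, inhibition of recombinant human CYP1A2 was measured as loss of luciferin-derived luminescence. Turnover ran 30-45 min at RT after NADPH regeneration solution was added.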

[23] = qHTS Counterscreen for compound interference against the NCATS DSHEA and TCM libraries (AID 1919978); settings: firefly luciferase detection reagent interference, luminescence
In short: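 D-luciferin (1 uM final) or 100 mM potassium phosphate buffer alone was preincubated 15 min at RT with compounds (19.5 nM to 39.8 uM final). Luciferin detection reagent was then added and luminescence read after 30 min at RT.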

[24] = Dual reporter qHTS for agonist of Pregnane X Receptor (hPXR) against the NCATS DSHEA and TCM libraries: Fluorescence readout (AID 1920058)
In short: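 Measures viability of the PXR reporter HepG2 line by protease-substrate fluorescence (405/540 nm), taken 1 h after CellTiter-Fluor addition. Substances are tested as concentration series over a ~24 h exposure, with rifampicin as agonist control.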

[25] = molecular target: Nuclear receptor subfamily 1 group I member 2 (Homo sapiens) (UniProt O75469); assay: Dual reporter qHTS for agonist of Pregnane X Receptor (hPXR) against the NCATS DSHEA and TCM libraries: Luminescence readout (AID 1920059)
Chain of Nuclear receptor subfamily 1 group I member 2 (Homo sapiens) (O75469 whole entry, looked up): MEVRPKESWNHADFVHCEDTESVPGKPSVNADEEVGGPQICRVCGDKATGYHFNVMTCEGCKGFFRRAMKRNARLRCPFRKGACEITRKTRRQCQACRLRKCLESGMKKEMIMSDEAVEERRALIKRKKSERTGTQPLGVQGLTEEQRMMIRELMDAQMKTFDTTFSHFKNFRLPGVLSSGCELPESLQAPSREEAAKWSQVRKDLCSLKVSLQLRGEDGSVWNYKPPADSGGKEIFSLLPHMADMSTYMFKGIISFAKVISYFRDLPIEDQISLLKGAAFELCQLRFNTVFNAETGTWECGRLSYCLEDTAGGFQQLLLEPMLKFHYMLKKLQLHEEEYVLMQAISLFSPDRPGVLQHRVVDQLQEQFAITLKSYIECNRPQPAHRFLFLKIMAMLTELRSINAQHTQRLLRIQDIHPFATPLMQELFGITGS
In short: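 hPXR-LucHepG2 cells in phenol red-free DMEM with 5% charcoal-stripped FBS, 2000 cells/well, attached 5 h, then exposed 24 h at 37C to compounds; rifampicin as positive agonist control (2.8 nM–92 uM). Luciferase luminescence read.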

[26] = molecular target: Nuclear receptor subfamily 1 group I member 2 (Homo sapiens) (UniProt O75469); assay: Dual reporter qHTS for antagonist of Pregnane X Receptor (hPXR) against the NCATS DSHEA and TCM libraries: Luminescence Readout (AID 1920060);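 further: HepG2 cells carrying hPXR luciferase reporter stimulated with rifampicin at 2 µM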
In short: (§4)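 Antagonist mode: rifampicin 2 uM final co-added with compounds to hPXR-LucHepG2 cells for 24 h at 37C. Viability by CellTiter-Fluor, Ex/Em 405/540 nm, 1 h; reporter by ONE-Glo luminescence.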

[27] = Dual reporter qHTS for antagonist of Pregnane X Receptor (hPXR) against the NCATS DSHEA and TCM libraries: Fluorescence Readout (AID 1920061)
In short: as §4

[28] = qHTS drug screen for cell cycle checkpoint inhibitors in PARPi-resistant BRCA-mutant ovarian cancer cell lines. (AID 1963452; calls by dose curve); settings: PEO1/OlaR viability, CellTiter-Glo luminescence, 96 h, stronger effect = lower value
In short: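 PEO1, PEO4 and PEO1/OlaR ovarian cancer cells, 600 per well, exposed 96 h at 37C to a dilution series. Viability read by CellTiter-Glo luminescence, normalized to DMSO and empty wells; activity summarized as Z-AUC.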

[29] = molecular target: Cytochrome P450 2C9 (Homo sapiens) (UniProt P11712); assay: Cytochrome P450 family 2 subfamily C member 9 (CYP2C9) small molecule antagonists: luciferase biochemical (cell-free) qHTS assay (AID 1645842; active means well fitted curve in the direction sought with a large enough effect in the repeat runs; an effect the other way counts as inactive or inconclusive; further: potency means the concentration at half of the fitted maximal effect; nearly all actives have a fitted effect of over 55% in size)
In short: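 Luminescence, after 20 min with luciferin detection reagent, reflected CYP2C9 turnover during a 1 h NADPH-driven reaction at 37C. Enzyme-substrate mix contained 0.4% bovine serum albumin and was preincubated with compound 10 min at room temperature.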

[30] = measured here: PEO1 parental Z-AUC

Cc1ccnc(NC(c2cc(C)ccc2O)c2ccc3cccnc3c2O)c1 (stereo not given)
Potency [1]: 28.2 µM (active)

C=CC1=C(C(=O)O)N2C(=O)[C@@H](NC(=O)/C(=N\OCC(=O)O)c3csc(N)n3)[C@H]2SC1
Potency [2]: 4.11 µM (active) | Potency [3]: 7.52 µM (active) | Potency [4]: 4.74 µM (active) | Potency [5]: 19 µM (active)

COc1ccc(CCNC(=O)Cn2nc(C)c3c(C)n(-c4ccc(C)cc4)nc3c2=O)c(OC)c1
Potency [6]: 67.5 µM (active) | Potency [7]: inactive | Potency [8]: inactive | outcome [9]: inactive [at 12.7 µM] | Potency [10]: inactive | Potency [11]: inactive

Cc1cc(Cl)ccc1NC(=O)Cn1nc(C)c2c(C)n(-c3ccccc3)nc2c1=O
Potency [6]: 84.9 µM (active) | Potency [7]: inactive | Potency [8]: inactive | Potency [9]: inactive | Potency [10]: inactive

CCC(/C=C/[C@@H](C)[C@H]1CCC2C3CC=C4C[C@@H](O)CC[C@]4(C)C3CC[C@@]21C)C(C)C (stereo not given in full)
outcome [12]: inactive | outcome [13]: inactive | outcome [14]: inactive | outcome [15]: inactive | outcome [16]: inactive | outcome [17]: inactive | outcome [18]: inactive | outcome [19]: inactive | outcome [20]: inactive | outcome [21]: inactive | outcome [22]: inactive | max response [23]: 3.05% (inactive) | outcome [24]: inactive | outcome [25]: inactive | outcome [26]: inactive | outcome [27]: inactive

Cc1cc2c(F)c(Oc3ncnn4cc(OC[C@@H](C)OC(=O)[C@H](C)N)c(C)c34)ccc2[nH]1
Z-AUC [28]: 1.46 (inactive) | Z-AUC [28, 30]: 0.526 | Z-AUC ([28]; measured here: PEO4 Z-AUC): 0.822

CCn1c(N)c(C(=O)NC)c(=O)c2ccc(C#C[C@@](C)(O)COC)nc21
Z-AUC [28]: -0.226 (inactive) | Z-AUC [28, 30]: -0.662 | Z-AUC ([28]; measured here: PEO4 Z-AUC): 0.0317

COc1cc(C(=O)NC(c2ccccc2Cl)c2cc(Cl)c3cccnc3c2O)cc(OC)c1OC (stereo not given)
Potency [29]: 15.1 µM (active)

Cc1ccccc1C(=O)Nc1cccc(-c2nc3cccnc3s2)c1
Potency [29]: 6.74 µM (active)
